Potency data for 41 compounds are collected here from PubChem BioAssay (NCATS).

SMILES strings stand for the structures. Results filed as inconclusive are left out. Activity calls are given as the source filed them. The call rests on the fitted dose curve; tested in HEK293 reporter line.

Test [1] can be described thus: qHTS for Inhibitors of the Functional Ribonucleoprotein Complex (vRNP) of Lassa (LASV) Arenavirus: LASV Primary Screen - GLuc reporter signal (AID 1347082). Further: nearly all actives have a fitted effect of over 60% in size.
Test [2] can be described thus: qHTS for Inhibitors of the Functional Ribonucleoprotein Complex (vRNP) of Lassa (LASV) Arenavirus: Viability assay - alamar blue signal for LASV Primary Screen (AID 1347083). Further: nearly all actives have a fitted effect of over 80% in size.
Potency means the concentration at half of the fitted maximal effect.

For the compound `CCc1cc(Nc2nccc(-c3c(-c4ccc(OC)c(C(=O)Nc5c(F)cccc5F)c4)nc4ccccn34)n2)c(OC)cc1N1CCC(N2CCN(S(C)(=O)=O)CC2)CC1`, the Potency result in test [1] and in test [2] was “inactive” each time.
With `COc1ccc(CC2SC(=O)NC2=O)cc1C(=O)NCc1ccc(C(F)(F)F)cc1` (configuration not stated), the Potency entry in test [1] and in test [2] was “inactive” throughout.
Turning to `O=C(NO)c1ccccc1`, the Potency entry in test [1] and in test [2] was “inactive” each time.
For `CC(C)(C)C(O)/C=C/c1ccc2c(c1)OCO2` (configuration not stated), the Potency result in test [1] and in test [2] was “inactive” each time.
As for `Clc1ccc(-c2nc3sccn3c2C=NOCc2ccc(Cl)c(Cl)c2)cc1`, the Potency result in test [1] and in test [2] was “inactive” in each case.
As for `CC(=O)NC(C)c1ccc(Oc2ccc(OC(C)C)cc2)cc1` (configuration not stated), the Potency entry in test [1] and in test [2] was “inactive” in each case.
With `C=CCNC(N)=S`, the Potency result in test [1] and in test [2] was “inactive” throughout.
Take `COc1ccc(-c2ccc3c(N4CCOCC4)nc(N4C[C@@H](C)O[C@@H](C)C4)nc3n2)cc1CO`: the Potency was 0.344 µM (active) in test [1] and 0.243 µM (active) in test [2].
`CC1=NN(c2ccccc2)C(=O)C1`: the Potency entry in test [1] and in test [2] was “inactive” in each case.
Turning to `COc1ccccc1N1CCN(CC(O)COc2cc(OC)c(OC)c(OC)c2)CC1` (configuration not stated), the Potency result in test [1] and in test [2] was “inactive” in each case.
Consider `OCc1c[nH]c2ccccc12`, for which the Potency entry in test [1] and in test [2] was “inactive” in each case.
In the case of `Nc1ccc(O)c([N+](=O)[O-])c1`, the Potency entry in test [1] and in test [2] was “inactive” in each case.
Turning to `CC(C)(c1ccc(O)cc1)c1ccc(O)cc1`, the Potency entry in test [1] and in test [2] was “inactive” each time.
Turning to `Cc1cc2c(cc1C1(c3ccc(C(=O)O)cn3)CC1)C(C)(C)CCC2(C)C`, the Potency result in test [1] and in test [2] was “inactive” in each case.
As to `COc1ccc2c(c1)CC[C@H]1[C@@H]2CC[C@]2(C)[C@@H](NCCCCCCN3C(=O)C=CC3=O)CC[C@H]12`, the Potency entry in test [1] and in test [2] was “inactive” in each case.
Turning to `O=C(Oc1ccccc1)c1cccc(C(=O)Oc2ccccc2)c1`, the Potency result in test [1] and in test [2] was “inactive” in each case.
Regarding `CCCCC(CC)COC(=O)c1ccccc1C(=O)O` (configuration not stated), the Potency result in test [1] and in test [2] was “inactive” in each case.
In the case of `C1=CC2C3C=CC(C3)C2C1` (configuration not stated), the Potency result in test [1] and in test [2] was “inactive” throughout.
`CN(C)CC/C=C1/c2ccccc2COc2ccc(CC(=O)O)cc21`: the Potency entry in test [1] and in test [2] was “inactive” each time.
In the case of `CC1(C)CCC(c2ccc(Cl)cc2)=C(CN2CCN(c3ccc(C(=O)NS(=O)(=O)c4ccc(N[C@H](CCN5CCOCC5)CSc5ccccc5)c(S(=O)(=O)C(F)(F)F)c4)cc3)CC2)C1`, the Potency entry in test [1] and in test [2] was “inactive” in each case.
With `COc1cc2nc(-c3ccc(N4CCN(C)CC4)cc3)nc(NCCN3CCOCC3)c2cc1OC`, the Potency in test [1] is 0.685 µM (active); in test [2], 0.769 µM (active).
As for `C[C@@]12O[C@@H](C[C@]1(O)CO)n1c3ccccc3c3c4c(c5c6ccccc6n2c5c31)CNC4=O`, the Potency in test [1] is 9.68 µM (active); in test [2], 0.432 µM (active).
Regarding `CCN(c1ccccc1)c1cc(NC)[n+](C)c(C)n1`, the Potency entry in test [1] and in test [2] was “inactive” in each case.
Consider `CC(NCc1ccc2c(c1)nc(NC(=O)c1ccc(-c3cn[nH]c3)s1)n2CC(C)(C)O)C(C)(C)C` (configuration not stated), for which the Potency in test [1] is 1.93 µM (active); in test [2], 0.485 µM (active).
On to `CC(C)[C@]12O[C@@H]1[C@@H]1O[C@]13[C@]1(O[C@H]1C[C@@H]1C4=C(CC[C@@]13C)C(=O)OC4)[C@H]2O`, for which the Potency result in test [1] and in test [2] was “inactive” in each case.
In the case of `NC(=O)c1ccc(N(C(N)=O)c2c(F)cccc2F)nc1-c1ccc(F)cc1F`, the Potency result in test [1] is “inactive”. The Potency in test [2] was 34.3 µM (active).
On to `Cc1cccc(C)c1NC(=O)c1ccccc1C(=O)O`, for which the Potency entry in test [1] and in test [2] was “inactive” each time.
As to `CC(=O)Nc1ccc(O)cc1`, the Potency entry in test [1] and in test [2] was “inactive” in each case.
As for `O=C(C=Cc1cccnc1)NCCCCC1CCN(C(=O)c2ccccc2)CC1`, the Potency is 0.0685 µM (active) in test [1] and 0.0611 µM (active) in test [2].
In the case of `Cc1cccc(C)c1NC(=O)c1ccc(N)cc1`, the Potency result in test [1] and in test [2] was “inactive” each time.
Regarding `CC(C)(Sc1ccc(CCN(CCCCC2CCCCC2)C(=O)NC2CCCCC2)cc1)C(=O)O`, the Potency entry in test [1] and in test [2] was “inactive” in each case.
Consider `Cc1c(C)c2c(c(C)c1OC(=O)c1cccnc1)CC[C@@](C)(CCC[C@H](C)CCC[C@H](C)CCCC(C)C)O2`, for which the Potency result in test [1] and in test [2] was “inactive” each time.
For `Nc1ccc(-c2ccc3ncc4ccc(=O)n(-c5cccc(C(F)(F)F)c5)c4c3c2)cn1`, the Potency in test [1] was 0.0024 µM (active); in test [2] it was 0.0027 µM (active).
The like results for `CCCOC(=O)c1ccc(O)cc1` were, in that order, “inactive” and “inactive”.
As to `CC(C)c1ccc2c(c1)c(SC(C)(C)C)c(CC(C)(C)C(=O)O)n2Cc1ccc(Cl)cc1`, the Potency in test [1] and in test [2] was 12.2 µM (active) throughout.
On to `C[C@]12C[C@H](O)[C@H]3[C@@H](CCC4=CC(=O)CC[C@@]43C)[C@@H]1CC[C@@H]2C(=O)CO`, for which the Potency entry in test [1] and in test [2] was “inactive” each time.
As to `O=C(NCCS(=O)(=O)c1ccc(C(F)(F)F)cn1)c1ccc(Cl)cc1`, the Potency result in test [1] and in test [2] was “inactive” in each case.
With `CS(=O)(=O)Nc1ccc([N+](=O)[O-])cc1Oc1ccccc1`, the Potency result in test [1] and in test [2] was “inactive” throughout.
`CCCCCCCCCCC(CO)CCCCCCCC` (configuration not stated): the Potency entry in test [1] and in test [2] was “inactive” each time.
Consider `CCCCCCCc1ccc(CCc2cccc(O)c2C(=O)O)cc1`, for which the Potency result in test [1] and in test [2] was “inactive” in each case.
Consider `C#CC(C)(CC)OC(=O)c1ccccc1C(=O)O` (configuration not stated), for which the Potency entry in test [1] and in test [2] was “inactive” each time.
